Source: PubChem BioAssay
Activity calls are given as the source filed them.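 The calls were made as follows, unless noted: active = NADPH fluorescence slope more negative than the mean of all samples by about 3 SD, 99.7% confidence; inactive = the rest.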

Each molecule was assayed against Voltage-gated potassium channel subunit beta-2 (Rattus norvegicus) (UniProt P62483) (assay: inhibitors of rat Kvbeta2 reductase activity – biochemical, NADPH fluorescence, primary screen (AID 622;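 active = fluorescence slope higher than the sample average by over 3 SD, cut at about -0.22 in these data, passing the limit was not always enough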;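 also: slope of raw intensity against log time taken from 70 to 1610 s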)). Details: recombinant KvBeta, 4-cyanobenzaldehyde reduction, at 10 µM, hits give high values.
Chain of Voltage-gated potassium channel subunit beta-2 (Rattus norvegicus) (P62483 whole entry, looked up): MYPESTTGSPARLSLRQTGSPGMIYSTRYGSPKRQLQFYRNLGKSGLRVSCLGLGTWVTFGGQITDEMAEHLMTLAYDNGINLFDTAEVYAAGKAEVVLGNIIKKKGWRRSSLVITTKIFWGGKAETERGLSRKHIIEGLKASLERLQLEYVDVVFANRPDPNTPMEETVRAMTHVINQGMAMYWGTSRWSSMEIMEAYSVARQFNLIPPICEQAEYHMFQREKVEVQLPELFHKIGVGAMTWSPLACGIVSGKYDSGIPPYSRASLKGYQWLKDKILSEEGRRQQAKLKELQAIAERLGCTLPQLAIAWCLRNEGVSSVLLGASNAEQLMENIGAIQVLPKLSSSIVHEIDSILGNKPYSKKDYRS

Fluorescence slope, inactive:
Cn1c(C(=O)OC(C(=O)NC2CCCC2)c2cccnc2)cc2sccc21 (stereo not drawn) -0.437, C=CCSc1nnc(-c2ccc(Cl)cc2Cl)o1 -0.373, COCc1nnc(SCC(=O)NC(C)c2ccccc2)n1-c1ccccc1 (stereo not drawn) -0.434, Cc1nc2ccc(F)cc2cc1C(=O)NCC1CCCO1 (stereo not drawn) -0.432, COc1ccc(OCCOC(=O)c2cccc(-n3cnnn3)c2)cc1 -0.462, Cc1occc1-c1nnc(SCC(=O)N2CCOCC2)n1Cc1ccco1 -0.371, COc1ccccc1C(=O)NCC(c1cccnc1)N(C)C (stereo not drawn) -0.422, O=C1NC(=O)C(CC(=O)N(c2ccccc2)C2(C(=O)NC3CCCC3)CCCCC2)N1 (stereo not drawn) -0.391, CCOC(=O)N1CCN(C(=O)CN(Cc2ccccc2)S(=O)(=O)c2ccc(OC)c(C)c2)CC1 -0.38, O=C(CSc1nc2ccccc2o1)N1CCN(C(=O)c2ccco2)CC1 -0.376, c1cc2c(cc1C1CCCN1)OCCCO2 (stereo not drawn) -0.418, COCCNC(=O)C(c1ccc(C)o1)N(C(=O)c1snc(C(N)=O)c1N)c1ccc(C)cc1 (stereo not drawn) -0.378, O=C(CN1CCN(Cc2ccccc2)CC1)NCC1COc2ccccc2O1 (stereo not drawn) -0.356, Cc1nc2ccccc2nc1OCC(=O)Nc1cc(C(F)(F)F)ccc1N1CCOCC1 -0.429, O=C(COc1ccc(F)cc1)Nc1ccc(-n2cnnn2)cc1 -0.409, COc1ccc(N2CCN(C(=O)CSc3ccccc3)CC2)cc1 -0.401, COC(=O)CCn1nnc(-c2ccc(C)cc2)n1 -0.341, COc1cccc(NC(=O)c2ccccc2NS(C)(=O)=O)c1 -0.418, CN(CC(=O)Nc1cccnc1)S(=O)(=O)c1cc(Cl)ccc1Cl -0.468, CC12CN3CCN(CC(C3)C1(O)CN1CCCCC1)C2 (stereo not drawn) -0.347, CC1CC(C)CN(c2nc3c(c(=O)[nH]c(=O)n3C)n2CCCSc2nc3ccccc3s2)C1 (stereo not drawn) -0.445, O=C(c1cccnc1)N1CCN(C(=O)c2ccccc2F)CC1 -0.353, CCOc1nc(NCCC2=CCCCC2)nc(N2CCOCC2)n1 -0.364

The molecules below were run against Voltage-gated potassium channel subunit beta-2 (Rattus norvegicus) (UniProt P62483) (assay: enhancers of rat Kvbeta2 NADPH turnover – biochemical, NADPH fluorescence, primary screen (AID 623;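 also: fluorescence intensity change per second fitted from 20 to 320 s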)). Details: Recombinant KvBeta, NADPH fluorescence decrease slope, 10 min; at 10 µM; hits give low values.

NADPH fluorescence slope, inactive:
NS(=O)(=O)c1ccc(NC(=O)CSc2nnc(Cc3cccs3)n2-c2ccccc2)cc1 -4.3e-05, O=C(O)CSc1ncn[nH]1 -4.4e-05, Cc1ccc2c(C(=O)CN3CCSCC3)c(C)[nH]c2c1 -8.2e-05, COc1cccc(CC(=O)Nn2c(C)nc3ccccc3c2=O)c1 -6e-05, Cc1nnc(SCc2cccc(Oc3ccccc3)c2)n1N -3e-05, CC(CCc1ccccc1)NC(=O)C1CCN(S(=O)(=O)c2cnc[nH]2)CC1 (stereo not drawn) -5.5e-05, Cc1ccc(C)n1-c1ccc(-n2cnnn2)cc1 -5.9e-05, CC(OC(=O)CNC(=O)C12CC3CC(CC(C3)C1)C2)C(=O)Nc1ccc(N2CCOCC2)cc1 (stereo not drawn) -5.7e-05, CC(C)CC(c1nnnn1C(C)(C)C)N1CCN(C2CCCC2)CC1 (stereo not drawn) -6.5e-05, CCOC(=O)C1=C(c2ccccc2)N2CCS(=O)(=O)N=C2S1 -1e-05, CCOC(=O)Nc1ccc2c(c1)N(C(=O)CCN1CCOCC1)c1ccccc1S2 -6.8e-05, c1cnc(NCCNc2ncccn2)nc1 -4.1e-05, CN(C)C(=O)COc1ccc2cc(-c3ccccc3)c(=O)oc2c1 0, COc1ccc(COC(=O)c2n[nH]c3ccccc23)cc1F -5.5e-05, Cc1cc(C(=O)COC(=O)CCc2nc3ccccc3s2)c(C)n1C -3.3e-05, Cn1c(=O)cc(SCC(=O)NCc2cccnc2)c2ccccc21 -3.9e-05, CSc1ccc(-c2cc(=O)c3ccccc3o2)cc1 1.2e-05, Cn1c(C(=O)OC(C(=O)NC2CCCC2)c2cccnc2)cc2sccc21 (stereo not drawn) -5.4e-05, C=CCSc1nnc(-c2ccc(Cl)cc2Cl)o1 -5.2e-05, COCc1nnc(SCC(=O)NC(C)c2ccccc2)n1-c1ccccc1 (stereo not drawn) -3.6e-05, Cc1nc2ccc(F)cc2cc1C(=O)NCC1CCCO1 (stereo not drawn) -4.9e-05, COc1ccc(OCCOC(=O)c2cccc(-n3cnnn3)c2)cc1 -4.8e-05, Cc1occc1-c1nnc(SCC(=O)N2CCOCC2)n1Cc1ccco1 -5e-05, COc1ccccc1C(=O)NCC(c1cccnc1)N(C)C (stereo not drawn) -5.3e-05, O=C1NC(=O)C(CC(=O)N(c2ccccc2)C2(C(=O)NC3CCCC3)CCCCC2)N1 (stereo not drawn) -1.3e-05, CCOC(=O)N1CCN(C(=O)CN(Cc2ccccc2)S(=O)(=O)c2ccc(OC)c(C)c2)CC1 1e-05, O=C(CSc1nc2ccccc2o1)N1CCN(C(=O)c2ccco2)CC1 -5.7e-05, c1cc2c(cc1C1CCCN1)OCCCO2 (stereo not drawn) 1.8e-05, COCCNC(=O)C(c1ccc(C)o1)N(C(=O)c1snc(C(N)=O)c1N)c1ccc(C)cc1 (stereo not drawn) -5.3e-05, O=C(CN1CCN(Cc2ccccc2)CC1)NCC1COc2ccccc2O1 (stereo not drawn) -7.8e-05, Cc1nc2ccccc2nc1OCC(=O)Nc1cc(C(F)(F)F)ccc1N1CCOCC1 -3e-05, O=C(COc1ccc(F)cc1)Nc1ccc(-n2cnnn2)cc1 -0.000109, COc1ccc(N2CCN(C(=O)CSc3ccccc3)CC2)cc1 -5.3e-05, COC(=O)CCn1nnc(-c2ccc(C)cc2)n1 -4.2e-06, COc1cccc(NC(=O)c2ccccc2NS(C)(=O)=O)c1 -3.8e-05, CN(CC(=O)Nc1cccnc1)S(=O)(=O)c1cc(Cl)ccc1Cl -1.6e-06, CC12CN3CCN(CC(C3)C1(O)CN1CCCCC1)C2 (stereo not drawn) -5.6e-05, CC1CC(C)CN(c2nc3c(c(=O)[nH]c(=O)n3C)n2CCCSc2nc3ccccc3s2)C1 (stereo not drawn) -5e-05, O=C(c1cccnc1)N1CCN(C(=O)c2ccccc2F)CC1 -3.8e-05, CCOc1nc(NCCC2=CCCCC2)nc(N2CCOCC2)n1 -5.8e-05
